# Assay results: PubChem BioAssay (Tox21)
# Unmarked numbers belong to inactive results. Results filed as inconclusive are left out. Where a call stands in place of a potency, no number is given. Calls of active or inactive are those of the source. Unless noted, the call rests on the fitted dose curve; in most records, active means well fitted curve in the direction sought with a large enough effect in the repeat runs; inconclusive means weak or mixed curves; inactive means no such curve, though single readings can be large; an effect the other way counts as inactive or inconclusive.
# Legend:
# [1] = molecular target: Thyrotropin-releasing hormone receptor (Homo sapiens) (UniProt P34981); experiment: qHTS assay to identify small molecule agonists of the thyrotropin-releasing hormone receptor (TRHR) signaling pathway (AID 1346891; calls by dose curve;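 further: HEK293 cells expressing TRHR with calcium dye readout; series mostly up to about 58 µM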)
# Procedure, shortened: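 In 1536-format, 1500 TRHR-Hek293 cells per well grew 18 h, took up calcium dye for 2 h at 37 °C, received compound, and were read kinetically; 15-point titrations, triplicates.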
# [2] = Caspase-3/7 induction in HepG2 cells by small molecules, qHTS assay (AID 1346978); further: nearly all actives have a fitted effect of over 15% in size
# Procedure, shortened: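 Wild-type HepG2 cells, 2,000/well, settled 5 hr at 37 C and 5% CO2, then compound-treated for 17 hr; caspase-3/7 activity read by luminescent Caspase-Glo 3/7 after 30 min at room temperature.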
# [3] = Caspase-3/7 induction in CHO-K1 cells by small molecules, qHTS cell viability counter screen (AID 1346979); further: nearly all actives have a fitted effect of over 35% in size
# Procedure, shortened: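 To flag cytotoxic compounds, treated CHO-K1 wild-type cells were given CellTiter-Fluor at 16hr and read fluorescently after 1hr at 37C; the caspase-3/7 luminescence was measured in these same wells.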
# [4] = Caspase-3/7 induction in CHO-K1 cells by small molecules, qHTS assay (AID 1346980); further: nearly all actives have a fitted effect of over 15% in size
# Procedure, shortened: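 Wild-type CHO-K1 cells exposed to compounds for 17hr at 37 C, 5% CO2. Caspase-3/7 activity then measured by Caspase-Glo 3/7 luminescence after 30min at room temperature.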
# [5] = Caspase-3/7 induction in HepG2 cells by small molecules, qHTS cell viability counter screen (AID 1346981); further: series mostly up to about 92 µM; nearly all actives have a fitted effect of over 30% in size
# Procedure, shortened: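 CellTiter-Fluor fluorescence measured viability in the same wells used for Caspase-Glo 3/7. HepG2 (wild type) at 2,000 cells/well were pre-incubated 5 hr, dosed, and given reagent at 16 hr, with 1 hr further at 37C.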
# [6] = molecular target: Nuclear receptor subfamily 1 group I member 2 (Rattus norvegicus) (UniProt Q9R1A7); experiment: Rat pregnane X receptor (rPXR) activation by small molecules, qHTS assay (AID 1346983); settings: rPXR luciferase reporter cells, One-Glo luminescence, 24 h; max activation: hits give high values; further: nearly all actives have a fitted effect of over 20% in size
# Procedure, shortened: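 Cell-based rPXR activation assay: rPXR cells, 2,000 per well, rested 5hr at 37 C, then exposed to compounds in DMSO for 24 hr at 37 C. Luciferase activity read by One-Glo luminescence after 30 min at room temperature.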
# [7] = molecular target: Nuclear receptor subfamily 1 group I member 2 (Homo sapiens) (UniProt O75469); experiment: CYP3A4 induction through human pregnane X receptor (PXR) by small molecules, qHTS assay (AID 1346984); further: nearly all actives have a fitted effect of over 40% in size
# Procedure, shortened: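 Read-out is luminescence after One-Glo addition, following a 3 hr, 37C incubation with Luciferin-IPA CYP3A4 substrate (3uM final). Before that, compounds were on DPX-2 cells (HepG2 co-transfected with PXR element plus CYP3A4-promoter luciferase) for 24 hr at 37C.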
# [8] = molecular target: Nuclear receptor subfamily 1 group I member 2 (Homo sapiens) (UniProt O75469); experiment: Human pregnane X receptor (PXR) activation by small molecules, qHTS assay (AID 1346985); further: nearly all actives have a fitted effect of over 40% in size
# Procedure, shortened: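 DPX-2 cells (HepG2 co-transfected with a PXR response element and a CYP3A4-promoter luciferase construct) were seeded at 2,000 per well, rested 5 hr at 37C, then exposed to DMSO-dissolved compounds for 24 hr. Activation was read as luciferase luminescence.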
# [9] = molecular target: Cytochrome P450 2D6 (Homo sapiens) (UniProt P10635); experiment: Cytochrome P450 Family 2 Subfamily D Member 6 (CYP2D6) small molecule antagonists: luciferase reporter qHTS assay (AID 1671196); further: series mostly up to about 120 µM; nearly all actives have a fitted effect of over 50% in size
# Procedure, shortened: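 CYP2D6 activity was followed as luminescence from its luciferin product after a 1 h NADPH-driven reaction at room temperature. Enzyme-substrate mix and compound were pre-incubated for 10 min, and the signal was read 20 min after adding detection reagent.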
# [10] = molecular target: Cytochrome P450 2C19 (Homo sapiens) (UniProt P33261); experiment: Cytochrome P450 Family 2 Subfamily C Member 19 (CYP2C19) small molecule antagonists: luciferase reporter qHTS assay (AID 1671197); further: nearly all actives have a fitted effect of over 65% in size; further: potency means the concentration at half of the fitted maximal effect
# Procedure, shortened: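 Compounds were tested on CYP2C19 activity via proluciferin conversion to luciferin. The 37C, 1 h reaction followed NADPH addition; detection reagent stopped it.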
# [11] = molecular target: Cytochrome P450 2C9 (Homo sapiens) (UniProt P11712); experiment: Cytochrome P450 Family 2 Subfamily C Member 9 (CYP2C9) small molecule antagonists: luciferase reporter qHTS assay (AID 1671198); further: nearly all actives have a fitted effect of over 50% in size; further: potency means the concentration at half of the fitted maximal effect
# Procedure, shortened: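 P450-Glo proluciferin substrate with CYP2C9 enzyme; 10 min RT preincubation, then NADPH regeneration 1 h at 37C; luciferin detection reagent 20 min RT, luminescence in relative luminescence units.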
# [12] = molecular target: Cytochrome P450 1A2 (Homo sapiens) (UniProt P05177); experiment: Cytochrome P450 Family 1 Subfamily A Member 2 (CYP1A2) small molecule antagonists: luciferase reporter qHTS assay (AID 1671199); further: nearly all actives have a fitted effect of over 50% in size; further: potency means the concentration at half of the fitted maximal effect
# Procedure, shortened: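 Luminescence from luciferin formed by CYP1A2 from a proluciferin substrate, read 20 min after detection reagent. Compound was pre-incubated 10 min with enzyme-substrate, and reaction started with NADPH regeneration solution for 1 h at room temperature; furafylline control.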
# [13] = molecular target: Voltage-gated inwardly rectifying potassium channel KCNH2 (Homo sapiens) (UniProt Q12809); experiment: Human Ether-a-go-go-Related Gene (hERG) channel small molecule antagonists: fluorescence cell-based qHTS assay (AID 1671200); further: nearly all actives have a fitted effect of over 50% in size; further: potency means the concentration at half of the fitted maximal effect
# Procedure, shortened: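 Measured: Tl+ flux via fluorescence (480/540 nm) in hERG-expressing U2OS cells after 1 h dye loading at room temperature.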
# [14] = molecular target: Cytochrome P450 3A4 (Homo sapiens) (UniProt P08684); experiment: Cytochrome P450 Family 3 Subfamily A Member 4 (CYP3A4) small molecule antagonists: luciferase reporter qHTS assay (AID 1671201); further: nearly all actives have a fitted effect of over 50% in size; further: potency means the concentration at half of the fitted maximal effect
# Procedure, shortened: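 Setup: enzyme-substrate mix, compound pin transfer, 10 min RT. Reaction: NADPH regeneration solution, 1 h RT. Readout: detection reagent stops turnover, luminescence measured after 20 min, expressed in relative luminescence units.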
# [15] = Human pregnane X receptor (PXR) small molecule agonists, qHTS cell viability counter screen (AID 1346977); further: nearly all actives have a fitted effect of over 50% in size
# Procedure, shortened: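 Readout is CellTiter-Fluor fluorescence from PXR-Luc HepG2 cells. Plated cells rested 5hr, then were treated with compounds for 24hr at 37C and 5% CO2, with reagent present during the last hour.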
# [16] = molecular target: Nuclear receptor subfamily 1 group I member 2 (Homo sapiens) (UniProt O75469); experiment: Human pregnane X receptor (PXR) small molecule agonists, qHTS assay (AID 1346982); further: nearly all actives have a fitted effect of over 35% in size; further: potency means the concentration at half of the fitted maximal effect
# Procedure, shortened: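 Agonist mode: luminescence from ONE-Glo after 24 h compound exposure at 37C in HepG2 cells carrying hPXR-responsive CYP3A4 luciferase, plated in charcoal-stripped serum medium 5 h beforehand.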
# Chain of Thyrotropin-releasing hormone receptor (Homo sapiens) (P34981 whole entry, looked up): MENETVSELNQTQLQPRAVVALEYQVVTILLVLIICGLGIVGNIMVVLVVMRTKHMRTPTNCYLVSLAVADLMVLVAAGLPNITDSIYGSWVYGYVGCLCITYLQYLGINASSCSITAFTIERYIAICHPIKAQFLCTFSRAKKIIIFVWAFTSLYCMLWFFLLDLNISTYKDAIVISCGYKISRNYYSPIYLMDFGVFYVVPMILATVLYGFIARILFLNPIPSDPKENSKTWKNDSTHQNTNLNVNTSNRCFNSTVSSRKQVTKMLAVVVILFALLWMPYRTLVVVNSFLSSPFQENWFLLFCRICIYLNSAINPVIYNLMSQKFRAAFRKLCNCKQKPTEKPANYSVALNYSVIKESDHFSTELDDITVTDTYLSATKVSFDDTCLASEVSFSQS
# Chain of Nuclear receptor subfamily 1 group I member 2 (Homo sapiens) (O75469 whole entry, looked up): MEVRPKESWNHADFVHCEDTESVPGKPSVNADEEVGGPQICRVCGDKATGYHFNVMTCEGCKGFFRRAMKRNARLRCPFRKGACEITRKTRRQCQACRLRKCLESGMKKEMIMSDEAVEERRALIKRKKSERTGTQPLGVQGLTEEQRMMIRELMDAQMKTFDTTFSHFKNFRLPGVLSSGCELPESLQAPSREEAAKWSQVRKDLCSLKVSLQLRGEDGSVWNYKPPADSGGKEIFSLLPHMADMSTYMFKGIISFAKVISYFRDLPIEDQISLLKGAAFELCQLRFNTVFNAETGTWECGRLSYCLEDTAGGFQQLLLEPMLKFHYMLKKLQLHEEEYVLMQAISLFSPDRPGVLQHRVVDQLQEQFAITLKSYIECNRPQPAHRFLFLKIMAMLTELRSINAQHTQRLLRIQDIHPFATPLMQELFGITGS
# Chain of Cytochrome P450 1A2 (Homo sapiens) (P05177 whole entry, looked up): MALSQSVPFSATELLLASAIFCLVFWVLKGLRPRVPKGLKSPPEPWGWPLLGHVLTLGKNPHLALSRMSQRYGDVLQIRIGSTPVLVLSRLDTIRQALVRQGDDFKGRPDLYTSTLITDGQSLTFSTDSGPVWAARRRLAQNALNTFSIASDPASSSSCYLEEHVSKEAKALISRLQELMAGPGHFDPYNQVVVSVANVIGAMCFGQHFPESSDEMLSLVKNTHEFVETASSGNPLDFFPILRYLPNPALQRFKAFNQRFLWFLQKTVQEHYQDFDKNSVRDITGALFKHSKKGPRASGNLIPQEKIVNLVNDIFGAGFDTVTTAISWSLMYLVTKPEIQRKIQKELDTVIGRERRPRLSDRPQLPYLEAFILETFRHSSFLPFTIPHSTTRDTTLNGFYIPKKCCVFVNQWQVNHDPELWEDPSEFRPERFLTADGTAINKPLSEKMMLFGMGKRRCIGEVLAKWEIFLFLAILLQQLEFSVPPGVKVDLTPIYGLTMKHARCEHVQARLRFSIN
# Chain of Cytochrome P450 2C9 (Homo sapiens) (P11712 whole entry, looked up): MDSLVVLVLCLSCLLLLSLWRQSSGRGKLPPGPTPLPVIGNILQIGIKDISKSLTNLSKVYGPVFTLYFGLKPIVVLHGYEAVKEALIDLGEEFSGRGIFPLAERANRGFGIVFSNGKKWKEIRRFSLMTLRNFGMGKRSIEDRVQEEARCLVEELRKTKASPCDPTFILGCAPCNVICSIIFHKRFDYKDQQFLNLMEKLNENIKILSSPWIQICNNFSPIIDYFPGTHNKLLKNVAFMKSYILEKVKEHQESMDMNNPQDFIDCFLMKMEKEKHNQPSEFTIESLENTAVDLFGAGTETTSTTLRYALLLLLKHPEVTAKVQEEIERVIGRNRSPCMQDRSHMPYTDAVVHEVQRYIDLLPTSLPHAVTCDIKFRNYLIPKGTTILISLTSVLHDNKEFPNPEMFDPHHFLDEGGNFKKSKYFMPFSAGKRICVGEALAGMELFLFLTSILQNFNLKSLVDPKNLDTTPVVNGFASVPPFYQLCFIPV
# Chain of Cytochrome P450 2C19 (Homo sapiens) (P33261 whole entry, looked up): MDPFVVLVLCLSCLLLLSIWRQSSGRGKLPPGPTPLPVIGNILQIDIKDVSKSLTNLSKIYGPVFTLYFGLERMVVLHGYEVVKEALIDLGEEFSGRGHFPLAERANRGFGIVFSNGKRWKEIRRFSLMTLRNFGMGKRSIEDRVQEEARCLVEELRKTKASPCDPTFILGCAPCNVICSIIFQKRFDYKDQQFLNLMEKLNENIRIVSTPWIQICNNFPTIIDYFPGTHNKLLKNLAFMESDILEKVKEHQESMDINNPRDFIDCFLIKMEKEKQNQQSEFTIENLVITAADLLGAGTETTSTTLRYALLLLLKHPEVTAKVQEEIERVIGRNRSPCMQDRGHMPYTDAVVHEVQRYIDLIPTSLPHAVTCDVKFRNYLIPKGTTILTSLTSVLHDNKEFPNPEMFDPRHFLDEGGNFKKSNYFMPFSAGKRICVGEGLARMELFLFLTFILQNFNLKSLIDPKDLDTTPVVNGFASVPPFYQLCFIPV
# Chain of Voltage-gated inwardly rectifying potassium channel KCNH2 (Homo sapiens) (Q12809 whole entry, looked up): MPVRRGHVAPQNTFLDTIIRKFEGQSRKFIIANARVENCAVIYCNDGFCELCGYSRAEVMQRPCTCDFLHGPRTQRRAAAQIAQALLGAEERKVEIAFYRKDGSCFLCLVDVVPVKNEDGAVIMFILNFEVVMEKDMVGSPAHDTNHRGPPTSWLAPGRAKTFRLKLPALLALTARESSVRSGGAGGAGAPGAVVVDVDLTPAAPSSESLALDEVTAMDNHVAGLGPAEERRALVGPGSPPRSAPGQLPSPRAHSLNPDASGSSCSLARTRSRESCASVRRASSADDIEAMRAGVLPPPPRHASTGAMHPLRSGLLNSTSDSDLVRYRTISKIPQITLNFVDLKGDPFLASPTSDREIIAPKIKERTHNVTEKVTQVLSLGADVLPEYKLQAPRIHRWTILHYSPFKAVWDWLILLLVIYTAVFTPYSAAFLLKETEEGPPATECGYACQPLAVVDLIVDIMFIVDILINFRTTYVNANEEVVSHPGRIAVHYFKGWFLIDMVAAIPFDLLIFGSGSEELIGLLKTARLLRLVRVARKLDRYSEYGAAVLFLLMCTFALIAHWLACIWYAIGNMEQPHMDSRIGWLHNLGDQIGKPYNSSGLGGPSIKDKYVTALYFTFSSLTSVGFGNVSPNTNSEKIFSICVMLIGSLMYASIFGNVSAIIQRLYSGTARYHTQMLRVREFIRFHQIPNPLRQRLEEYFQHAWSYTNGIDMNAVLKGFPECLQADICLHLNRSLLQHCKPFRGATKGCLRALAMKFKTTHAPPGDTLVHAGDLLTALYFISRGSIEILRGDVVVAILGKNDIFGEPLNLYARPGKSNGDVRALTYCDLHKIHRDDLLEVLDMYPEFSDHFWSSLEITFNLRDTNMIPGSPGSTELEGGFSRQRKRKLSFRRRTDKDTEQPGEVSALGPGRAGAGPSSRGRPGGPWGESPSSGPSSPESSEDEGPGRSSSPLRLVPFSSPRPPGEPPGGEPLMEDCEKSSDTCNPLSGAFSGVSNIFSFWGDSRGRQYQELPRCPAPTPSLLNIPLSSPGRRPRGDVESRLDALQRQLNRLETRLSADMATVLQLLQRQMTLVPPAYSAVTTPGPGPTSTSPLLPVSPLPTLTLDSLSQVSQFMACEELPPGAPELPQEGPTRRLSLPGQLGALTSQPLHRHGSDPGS
# Chain of Nuclear receptor subfamily 1 group I member 2 (Rattus norvegicus) (Q9R1A7 whole entry, looked up): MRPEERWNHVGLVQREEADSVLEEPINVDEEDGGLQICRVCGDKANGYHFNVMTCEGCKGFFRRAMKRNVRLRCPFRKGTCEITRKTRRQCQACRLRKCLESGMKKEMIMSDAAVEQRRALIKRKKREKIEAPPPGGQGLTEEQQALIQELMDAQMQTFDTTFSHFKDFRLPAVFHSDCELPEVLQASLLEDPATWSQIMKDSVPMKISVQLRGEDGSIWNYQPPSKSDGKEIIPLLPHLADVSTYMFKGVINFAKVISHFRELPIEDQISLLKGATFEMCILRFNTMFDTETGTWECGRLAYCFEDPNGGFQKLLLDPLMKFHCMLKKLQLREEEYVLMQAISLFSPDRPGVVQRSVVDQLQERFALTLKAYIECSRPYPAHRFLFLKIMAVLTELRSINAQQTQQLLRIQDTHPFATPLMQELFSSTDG
# Chain of Cytochrome P450 3A4 (Homo sapiens) (P08684 whole entry, looked up): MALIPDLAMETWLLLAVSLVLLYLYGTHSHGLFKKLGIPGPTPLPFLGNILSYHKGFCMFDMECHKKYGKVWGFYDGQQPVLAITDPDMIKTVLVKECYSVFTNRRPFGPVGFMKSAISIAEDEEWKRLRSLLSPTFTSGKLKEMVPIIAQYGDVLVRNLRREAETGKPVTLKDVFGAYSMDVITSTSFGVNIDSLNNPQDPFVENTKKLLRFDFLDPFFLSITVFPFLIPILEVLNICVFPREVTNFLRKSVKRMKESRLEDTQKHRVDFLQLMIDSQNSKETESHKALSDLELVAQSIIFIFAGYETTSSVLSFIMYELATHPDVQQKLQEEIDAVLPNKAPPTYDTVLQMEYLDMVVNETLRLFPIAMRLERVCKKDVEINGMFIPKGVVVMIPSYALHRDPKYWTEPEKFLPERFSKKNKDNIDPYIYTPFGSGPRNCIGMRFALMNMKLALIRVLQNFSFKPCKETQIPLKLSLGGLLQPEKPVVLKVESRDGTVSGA
# Chain of Cytochrome P450 2D6 (Homo sapiens) (P10635 whole entry, looked up): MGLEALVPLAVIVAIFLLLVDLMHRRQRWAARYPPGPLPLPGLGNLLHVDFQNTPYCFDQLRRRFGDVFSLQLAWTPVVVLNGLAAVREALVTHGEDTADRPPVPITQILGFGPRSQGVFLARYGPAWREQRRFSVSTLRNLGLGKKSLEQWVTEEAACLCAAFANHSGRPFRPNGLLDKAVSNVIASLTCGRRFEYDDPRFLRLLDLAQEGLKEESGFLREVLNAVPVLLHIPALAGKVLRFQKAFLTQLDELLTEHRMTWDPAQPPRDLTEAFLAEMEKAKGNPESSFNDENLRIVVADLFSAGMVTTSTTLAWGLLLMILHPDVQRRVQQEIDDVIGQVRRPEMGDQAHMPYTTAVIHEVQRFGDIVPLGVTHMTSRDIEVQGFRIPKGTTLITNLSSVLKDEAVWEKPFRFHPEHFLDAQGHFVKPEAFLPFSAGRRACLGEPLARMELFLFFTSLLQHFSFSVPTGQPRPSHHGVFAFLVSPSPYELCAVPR
Structure (SMILES),outcome [1],outcome [2],Potency [3],outcome [4],outcome [5],max activation [6] [%],Potency [7],Potency [8],Potency [9],Potency [10],Potency [11],Potency [12],Potency [13],Potency [14],Potency [15],Potency [16]
Nc1nc2c(ncn2CCC(CO)CO)c(=O)[nH]1,inactive,inactive,inactive,inactive,inactive,3.6,inactive,inactive,inactive,inactive,inactive,inactive,inactive,inactive,,
O=Cc1ccccc1[N+](=O)[O-],,inactive,inactive,inactive,inactive,,,,inactive,,,,inactive,inactive,inactive,inactive
Cc1c(C)n(CCN(C)C)c2ccc(C(=O)OCCN(C)C)cc12,inactive,inactive,,inactive,inactive,6.74,inactive,,inactive,inactive,inactive,,inactive,inactive,,inactive
CCCCCN(CCCCC)C(=O)C(CCC(=O)O)NC(=O)c1ccc(Cl)c(Cl)c1 (stereo unspecified),inactive,inactive,inactive,inactive,inactive,,,,,,2.19 µM (active),inactive,9.52 µM (active),,,inactive
CCc1cc(S(=O)(=O)O)c2cc(C(C)C)cccc1-2,inactive,inactive,inactive,inactive,inactive,,,,inactive,,,inactive,inactive,inactive,,inactive
CCO[Si](CCCN=C=O)(OCC)OCC,inactive,inactive,inactive,inactive,inactive,,,,inactive,inactive,,inactive,inactive,35.6 µM (active),,
CC(C)(O)C(=O)c1ccc(OCCO)cc1,inactive,inactive,inactive,inactive,inactive,,,,inactive,inactive,,35.6 µM (active),inactive,inactive,,
O=C(CCOCCOCCOCCOCCC(=O)Nc1c(I)cc(I)c(C(=O)O)c1I)Nc1c(I)cc(I)c(C(=O)O)c1I,,inactive,inactive,inactive,inactive,,,,inactive,inactive,inactive,,inactive,inactive,inactive,inactive
C#CC(O)CCCCC (stereo unspecified),,inactive,inactive,inactive,inactive,,,,inactive,80.3 µM (active),inactive,,inactive,inactive,inactive,inactive
CCCC=O,,inactive,inactive,inactive,inactive,,,,inactive,inactive,inactive,inactive,inactive,inactive,inactive,inactive
CCOC(=O)Nc1ccc2c(c1)N(C(=O)CCN1CCOCC1)c1ccccc1S2,,inactive,inactive,inactive,inactive,,,,,7.76 µM (active),,inactive,inactive,,inactive,7.5 µM (active)
COC(=O)CCCC(=O)O,,inactive,inactive,inactive,inactive,,,,inactive,inactive,inactive,,inactive,inactive,inactive,
Cc1nc(-c2ccc(OCC(C)C)c(C#N)c2)sc1C(=O)O,,inactive,,inactive,inactive,,,,inactive,inactive,17.4 µM (active),inactive,inactive,inactive,inactive,0.106 µM (active)
NC(N)=NS(=O)(=O)c1ccc(N)cc1,,inactive,inactive,inactive,inactive,-6.55,inactive,inactive,inactive,,inactive,inactive,inactive,inactive,inactive,
CCCCCCOC(=O)CC(CC(=O)OCCCCCC)(OC(=O)CCC)C(=O)OCCCCCC,,inactive,inactive,inactive,inactive,,,,inactive,39.9 µM (active),31.7 µM (active),inactive,inactive,,,inactive
